This passage reports inhibition results from PubChem BioAssay.

The nature of assay [1]: StAR promoter reporter inhibitors, counter-screen for LRH-1 inverse agonist project, cell-based, luminescence, high throughput (AID 651611; in the data active = inhibition above about 28%). As to conditions: StAR promoter luciferase reporter counterscreen, at 3.6 µM, hits give high values. In general terms: A counterscreen serves to expose hits that act by an unwanted route or on another target.
In assay [2] the target is Nuclear receptor subfamily 5 group A member 2 (Homo sapiens) (UniProt O00482). Kind of assay: NR5A2 activity suppression in reporter cells – cell-based, luminescence, confirmation (AID 651613; in the data active = inhibition above about 42%;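 also: HEK293T cells co-transfected with LRH-1 and StAR promoter luciferase reporter; 0% = vehicle wells and 100% = parental cells lacking receptor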). The conditions noted are these: cell-based LRH-1 luciferase reporter, inverse agonism; at 3.6 µM; hits give high values. For orientation: In a reporter assay the amount or activity of a reporter protein is the signal.

In assay [3] the target is Steroidogenic factor 1 (Homo sapiens) (UniProt Q13285). Kind of assay: inverse agonism at SF1 nuclear receptor – cell-based, luminescence, high throughput, counter-screen for LRH-1 inverse agonist project (AID 651614).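 Also: cells cotransfected with StAR promoter reporter and SF1 expression vector; 0% = vehicle on cells with receptor and 100% = vehicle on cells lacking receptor.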 The conditions noted are these: cell-based SF1 luciferase reporter, at 3.6 µM, hits give high values.
The nature of assay [4]: compounds suppressing VP16-driven luciferase signal – cell-based, luminescence, high throughput, counter-screen for LRH-1 inverse agonist project (AID 651615; in the data active = inhibition above about 33%). The conditions noted are these: Gal4-VP16 luciferase reporter cells, at 3.6 µM, hits give high values.

SMILES strings stand for the structures. A number with no mark means an inactive call. The source made the active and inactive calls. Rule as the data show it, unless noted: active = inhibition above about 44%; inactive = the rest.

One may read the inhibition as the relative decrease from the control value, in per cent.

Steroidogenic factor 1 (Homo sapiens), sequence (Q13285 whole entry, looked up, the tested form may be a part): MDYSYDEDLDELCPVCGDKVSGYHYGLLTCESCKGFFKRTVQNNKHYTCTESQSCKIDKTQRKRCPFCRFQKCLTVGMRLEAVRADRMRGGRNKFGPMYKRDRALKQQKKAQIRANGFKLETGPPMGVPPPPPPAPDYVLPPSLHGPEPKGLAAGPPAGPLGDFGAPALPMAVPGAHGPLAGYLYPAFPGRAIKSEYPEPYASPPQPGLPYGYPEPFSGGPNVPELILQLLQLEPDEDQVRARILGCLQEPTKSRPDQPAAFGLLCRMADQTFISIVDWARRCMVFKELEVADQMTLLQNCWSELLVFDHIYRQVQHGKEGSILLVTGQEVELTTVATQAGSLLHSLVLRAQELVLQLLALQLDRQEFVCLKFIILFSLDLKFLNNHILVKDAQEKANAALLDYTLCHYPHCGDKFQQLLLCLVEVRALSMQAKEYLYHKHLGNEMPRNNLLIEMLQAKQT
Nuclear receptor subfamily 5 group A member 2 (Homo sapiens), sequence (O00482 whole entry, looked up): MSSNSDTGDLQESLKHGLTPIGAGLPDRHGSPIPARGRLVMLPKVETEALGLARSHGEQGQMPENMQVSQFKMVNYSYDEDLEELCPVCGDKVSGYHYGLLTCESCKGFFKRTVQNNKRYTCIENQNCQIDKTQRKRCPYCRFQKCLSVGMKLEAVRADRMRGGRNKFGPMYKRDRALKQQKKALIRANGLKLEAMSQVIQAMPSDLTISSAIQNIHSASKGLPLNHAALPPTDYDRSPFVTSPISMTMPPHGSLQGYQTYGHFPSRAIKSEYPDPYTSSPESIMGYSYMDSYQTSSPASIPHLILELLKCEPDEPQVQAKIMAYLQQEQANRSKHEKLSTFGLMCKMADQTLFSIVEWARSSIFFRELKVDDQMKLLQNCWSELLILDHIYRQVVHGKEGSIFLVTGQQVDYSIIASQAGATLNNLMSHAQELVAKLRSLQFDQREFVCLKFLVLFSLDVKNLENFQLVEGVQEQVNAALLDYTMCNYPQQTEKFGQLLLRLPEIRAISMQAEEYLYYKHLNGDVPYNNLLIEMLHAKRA

Take `Cc1sc(NC(=O)C(C)C)c(C(=O)Nc2ccccc2)c1C`: the inhibition in assay [1] was 13.2%; in assay [2], 50.2% (active); in assay [3], 45.9% (active); in assay [4], -9.75%.
As to `Cn1cnnc1SCC(=O)Nc1ccc(N2CCOCC2)cc1`, the inhibition in assay [1] was 7.69%; in assay [2], 59.5% (active); in assay [3], 34.5%; in assay [4], -9.61%.
As to `CCCn1c2c(c(=N)c3c1CCC3)CCCC2`, the inhibition in assay [1] is 4.81%; in assay [2], 61.8% (active); in assay [3], 55% (active); in assay [4], 44.9% (active).
In the case of `O=C(CSc1nnc(Cc2cccs2)n1-c1ccccc1)Nc1ccc2c(c1)OCCO2`, the inhibition in assay [1] was -2.83%; in assay [2], 34.8%; in assay [3], 31.1%; in assay [4], -2.43%.
Turning to `COc1ccc(NC(=O)CSc2nc3nc(C)cc(C)c3c(=O)[nH]2)cc1`, the inhibition in assay [1] is 3.79%; in assay [2] it was 43.6% (active); in assay [3], 48.5% (active); in assay [4], -2.26%.
In the case of `Cc1ccc2nc(-c3ccc(NS(C)(=O)=O)cc3)cc(-c3ccccc3)c2c1`, the inhibition in assay [1] is 8.04%; in assay [2] it was 51.1% (active); in assay [3], 51.8% (active); in assay [4], -2.14%.
In the case of `Cc1nc2ccccc2n1Cc1ccc(Cl)cc1`, the inhibition in assay [1] is 8.73%; in assay [2], 56.1% (active); in assay [3], 54.1% (active); in assay [4], 47% (active).
In the case of `CC(Oc1ccc(S(=O)(=O)N2CCCC2)cc1[N+](=O)[O-])C(=O)NC(C)c1ccccc1` (stereo not drawn), the inhibition was 4.94% in assay [1], 52.3% (active) in assay [2], 50.8% (active) in assay [3] and 1.83% in assay [4].
For `CC(=O)c1ccc(OC(C)C(=O)OCC(=O)NCCc2ccccc2)cc1` (stereo not drawn), in that order: -2.97%, 47.1% (active), 40.7% and 7.05%.
In the case of `O=c1c2ccccc2ncn1Cc1ccco1`, the inhibition in assay [1] was 1.6%; in assay [2] it was 10.5%; in assay [3], 18.4%; in assay [4], 0.81%.
Take `O=C(c1ccco1)N1CCN(C(=O)c2ccc(COc3ccc(Cl)cc3Cl)o2)CC1`: the inhibition in assay [1] was 5.02%; in assay [2], 49% (active); in assay [3] it was 46.2% (active); in assay [4], -11.1%.
For `COc1cc(-c2noc(C)c2-c2ccc(N(C)C)nc2)cc(OC)c1OC`, in that order: 58.7% (active), 53% (active), 63.2% (active) and -0.05%.
With `CC(Nc1ncnc2ccccc12)c1ccccc1` (stereo not drawn), the inhibition in assay [1] is 20.9%; in assay [2] it was 60.2% (active); in assay [3], 67.9% (active); in assay [4], 53.7% (active).
Turning to `CCOc1ccc(CCNC(=O)CN2C(=O)NC3(CCc4ccccc43)C2=O)cc1OCC` (stereo not drawn), the inhibition in assay [1] is 13.9%; in assay [2], 49.8% (active); in assay [3], 45.7% (active); in assay [4] it was -14%.
Regarding `Cc1onc(-c2c(F)cccc2Cl)c1C(=O)Nc1cccc2nsnc12`, the inhibition in assay [1] was 8.33%; in assay [2], 52.1% (active); in assay [3], 49.8% (active); in assay [4], 27.2%.
For `COc1cc(-c2cc(-c3ccc(O)cc3)nc(N)c2C#N)ccc1O`, the inhibition was 36.1% (active) in assay [1], 68.3% (active) in assay [2], 53.9% (active) in assay [3] and -133% in assay [4].
Turning to `COc1cc(C(=O)OCC(=O)Nc2ccc(N3CCOCC3)cc2)ccc1OCC(C)C`, the inhibition in assay [1] was 14.1%; in assay [2] it was 54.5% (active); in assay [3] it was 65.5% (active); in assay [4], -7.28%.
Regarding `O=c1[nH]c2cc3ccccc3cc2nc1-c1nnnn1C1CCCC1`, the inhibition in assay [1] was 33.8% (active); in assay [2], 33.4%; in assay [3], 44.6% (active); in assay [4], 8.72%.
With `COc1cc(CSc2nnnn2-c2ccc(C)cc2)cc(OC)c1OC`, the inhibition in assay [1] is 24.4%; in assay [2] it was 53.3% (active); in assay [3] it was 61.1% (active); in assay [4], 44.8% (active).
As for `COc1ccc(C2(C)NC(=O)N(CC(=O)NCCC3=CCCCC3)C2=O)cc1OC` (stereo not drawn), the inhibition in assay [1] was 7.18%; in assay [2] it was 67.2% (active); in assay [3] it was 38.1%; in assay [4], 0.38%.
As to `CN(C)C(=O)Cn1c(SCC(=O)Nc2ccc3c(c2)OCO3)nc2ccccc21`, the inhibition was -0.98% in assay [1], 22.2% in assay [2], 28.2% in assay [3] and -0.46% in assay [4].
Consider `CCCCCCCn1ccc(=N)cc1`, for which the inhibition in assay [1] is 44.1% (active); in assay [2] it was 86.7% (active); in assay [3] it was 77.7% (active); in assay [4] it was 67.9% (active).
Consider `COCC1CCCN(C(=O)c2cc(COc3ccc4ncccc4c3)on2)C1` (stereo not drawn), for which the inhibition in assay [1] is 30.9% (active); in assay [2] it was 58.5% (active); in assay [3], 64.1% (active); in assay [4], 47.7% (active).
Regarding `C#Cc1cccc(Nc2nc(NCCOC)nc3ccsc23)c1`, the inhibition is 26.9% in assay [1], 47.1% (active) in assay [2], 57.4% (active) in assay [3] and 5.35% in assay [4].
For `CCCCCCCCn1c2c(c(=N)c3ccccc31)CCC2`, in that order: 78.5% (active), 110% (active), 92.8% (active) and 92.1% (active).
As to `CC(=O)c1ccc(NC(=O)CSC2=NS(=O)(=O)c3cc(Cl)ccc3N2)cc1`, the inhibition in assay [1] is 7.81%; in assay [2], 43.6% (active); in assay [3], 44.5% (active); in assay [4], -9.28%.
The like results for `COc1cc(CNc2ccc(CNc3ncn[nH]3)cc2)ccc1OCC(=O)NC(C)(C)C` were, in that order, -5.1%, 14.1%, -3.26% and 15.7%.
